About 7,900 targets were measured; listed, in parts, are those with a hit and a random draw of the rest. About 0.6% of all pairs of compound and target were hits.
How the values were obtained:
Test in all cases: log2 fold change, soluble protein after heating vs DMSO (PISA); higher = thermal stabilisation; K562 cells, 10 uM, 30 min; active = over 0.2 and 3.5 SD of the protein, either way, in both replicates (recomputed)
IRAK-1-4 Inhibitor I = compound: C1COCCN1CCN2C3=CC=CC=C3N=C2NC(=O)C4=CC(=CC=C4)[N+](=O)[O-] [IRAK-1-4 Inhibitor I]
Summary of the method: (§1)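 K562 cells at 2×10^6 cells/mL were treated with 10 μM compound for 30 min. Aliquots were heated for 3 min across 48°C-58°C, pooled, and extracted in PBS with 0.5% NP-40 at 4°C; soluble protein was the supernatant after 21,000xg for 90 min. Soluble protein was quantified by TMTpro 16plex LC-MS/MS with channel sums equalised, and reported as log2 fold change in thermal stability against DMSO controls, with values from duplicates.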

ibrutinib = compound: C=CC(=O)N1CCC[C@@H](n2nc(-c3ccc(Oc4ccccc4)cc3)c3c(N)ncnc32)C1 [ibrutinib]
Summary of the method: as §1

[1] = compound: CC(=O)c1cnc2ccc(-c3cc(Cl)c(O)c(Cl)c3)nc2c1N[C@H]1CC[C@H](CN(C)C)CC1
Summary of the method: as §1

ralimetinib = compound: CC(C)(C)Cn1c(N)nc2ccc(-c3[nH]c(C(C)(C)C)nc3-c3ccc(F)cc3)nc21 [ralimetinib]
Summary of the method: as §1

[2] = compound: CC(C)(O)CC(=O)NCCn1ccc2ncnc(Nc3ccc(Oc4cccc(C(F)(F)F)c4)c(Cl)c3)c21
Summary of the method: as §1

[3] = compound: CC(C)C1=C2N=C(C=C(N2N=C1)NCC3=CC=CC=C3)NCCCCCCN
Summary of the method: as §1

[4] = compound: CC(C)C[C@@H](C=O)NC(=O)[C@H](CC(C)C)NC(=O)[C@H](CC(C)C)NC(=O)OCc1ccccc1
Summary of the method: as §1

pinometostat = compound: CC(C)N(C[C@H]1O[C@@H](n2cnc3c(N)ncnc32)[C@H](O)[C@@H]1O)[C@H]1C[C@@H](CCc2nc3cc(C(C)(C)C)ccc3[nH]2)C1 [pinometostat]
Summary of the method: as §1

[5] = compound: CC1=C(C(CC(=O)N1)C2=CC=C(C=C2)C(F)(F)F)C(=O)NC3=C(C=C4C(=C3)C=NN4)F
Summary of the method: as §1

[6] = compound: CC1=C(C2=C(C=C1)C(=O)C3=CC=CC=C3N2CCCN)C
Summary of the method: as §1

[7] = compound: CC1=C(C=C(C=C1)NC(=O)C2=CC(=CC=C2)C(C)(C)C#N)NC3=CC4=C(C=C3)N=CN(C4=O)C
Summary of the method: as §1

[8] = compound: CC1=C(C=C(C=C1)NC(=O)C2=CC(=CC=C2)N(C)C)NC(=O)C3=CC=C(C=C3)O
Summary of the method: as §1

[9] = compound: CC1=CC=C(C=C1)SC2=C3C=C(SC3=CN=C2)C(=O)N
Summary of the method: as §1

[10] = compound: CC1=NC(=CC=C1)C2=C(N=C(N2)C(C)(C)C)C3=CC4=NC=CN=C4C=C3
Summary of the method: as §1

Nexturastat A = compound: CCCCN(Cc1ccc(C(=O)NO)cc1)C(=O)Nc1ccccc1 [Nexturastat A]
Summary of the method: as §1

vemurafenib = compound: CCCS(=O)(=O)Nc1ccc(F)c(C(=O)c2c[nH]c3ncc(-c4ccc(Cl)cc4)cc23)c1F [vemurafenib]
Summary of the method: as §1

[11] = compound: CCCS(=O)(=O)Nc1ccc(F)c(C(=O)c2c[nH]c3ncc(Cl)cc23)c1F
Summary of the method: as §1

[12] = compound: CCCc1cc(C)[nH]c(=O)c1CNC(=O)c1cc(-c2ccnc(N3CCN(C)CC3)c2)cc2c1cnn2C(C)C
Summary of the method: as §1

givinostat = compound: CCN(CC)Cc1ccc2cc(COC(=O)Nc3ccc(C(=O)NO)cc3)ccc2c1 [givinostat]
Summary of the method: as §1

barasertib = compound: CCN(CCCOc1ccc2c(Nc3cc(CC(=O)Nc4cccc(F)c4)[nH]n3)ncnc2c1)CCOP(=O)(O)O [barasertib]
Summary of the method: as §1

Measured: log2 fold change

TBK1 (UniProt Q9UHD2)
inactive: IRAK-1-4 Inhibitor I -0.046 | ibrutinib -0.019 | [1] -0.162 | ralimetinib 0.024 | [2] -0.067 | [3] -0.208 | [4] 0.046 | pinometostat 0.087 | [5] 0.028 | [6] -0.091 | [7] -0.018 | [8] -0.03 | [9] 0.019 | [10] -0.007 | Nexturastat A 0.163 | vemurafenib -0.012 | [11] 0.089 | [12] 0.083 | givinostat 0.065 | barasertib 0.028

SNW1 (UniProt Q13573)
active: [6] 0.23
inactive: IRAK-1-4 Inhibitor I 0.004 | ibrutinib 0.024 | [1] 0.197 | ralimetinib 0.021 | [2] 0.024 | [3] 0.149 | [4] 0.075 | pinometostat -0.008 | [5] -0.015 | [7] -0.035 | [8] 0.041 | [9] -0.017 | [10] 0 | Nexturastat A 0.074 | vemurafenib -0.04 | [11] -0.017 | [12] -0.045 | givinostat -0.041 | barasertib -0.02

SNX6 (UniProt Q9UNH7)
inactive: IRAK-1-4 Inhibitor I 0.012 | ibrutinib 0.035 | [1] -0.233 | ralimetinib -0.035 | [2] -0.249 | [3] -0.234 | [4] 0.013 | pinometostat 0.048 | [5] 0.026 | [6] -0.013 | [7] -0.04 | [8] -0.016 | [9] 0.019 | [10] 0.021 | Nexturastat A -0.025 | vemurafenib -0.003 | [11] 0.076 | [12] 0.006 | givinostat 0.077 | barasertib 0.079

SNX12 isoform 1 (UniProt Q9UMY4)
UniProt Q9UMY4, sequence (Q9UMY4 whole entry, looked up): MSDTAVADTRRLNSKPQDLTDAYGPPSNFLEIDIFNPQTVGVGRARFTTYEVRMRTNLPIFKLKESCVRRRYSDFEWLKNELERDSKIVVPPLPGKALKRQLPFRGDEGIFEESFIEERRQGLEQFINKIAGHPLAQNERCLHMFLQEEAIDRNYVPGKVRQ
inactive: IRAK-1-4 Inhibitor I 0.039 | ibrutinib -0.007 | [1] -0.069 | ralimetinib -0.011 | [2] -0.068 | [3] -0.09 | [4] 0.03 | pinometostat 0.032 | [5] -0.007 | [6] 0 | [7] -0.021 | [8] -0.006 | [9] 0.032 | [10] 0.024 | Nexturastat A -0.082 | vemurafenib 0.054 | [11] 0.059 | [12] 0.008 | givinostat 0.004 | barasertib 0.062

SLC9A6 isoform 2 (UniProt Q92581)
inactive: IRAK-1-4 Inhibitor I 0.052 | ibrutinib 0.024 | [1] 0.005 | ralimetinib -0.056 | [2] -0.02 | [3] 0.038 | [4] 0.042 | pinometostat 0.083 | [5] 0.021 | [6] 0.023 | [7] -0.035 | [8] 0.024 | [9] -0.002 | [10] -0.012 | Nexturastat A -0.061 | vemurafenib 0.024 | [11] 0 | [12] -0.063 | givinostat -0.01 | barasertib 0.018

TBC1D15 isoform 3 (UniProt Q8TC07)
active: [3] -0.326
inactive: IRAK-1-4 Inhibitor I 0.235 | ibrutinib -0.021 | [1] 0.009 | ralimetinib 0.041 | [2] -0.082 | [4] 0.012 | pinometostat 0.056 | [5] 0 | [6] -0.01 | [7] 0.076 | [8] -0.028 | [9] -0.003 | [10] -0.019 | Nexturastat A 0.002 | vemurafenib 0.049 | [11] 0.12 | [12] -0.015 | givinostat 0.046 | barasertib 0.068

SNX1 (UniProt Q13596)
UniProt Q13596, sequence (Q13596 whole entry, looked up): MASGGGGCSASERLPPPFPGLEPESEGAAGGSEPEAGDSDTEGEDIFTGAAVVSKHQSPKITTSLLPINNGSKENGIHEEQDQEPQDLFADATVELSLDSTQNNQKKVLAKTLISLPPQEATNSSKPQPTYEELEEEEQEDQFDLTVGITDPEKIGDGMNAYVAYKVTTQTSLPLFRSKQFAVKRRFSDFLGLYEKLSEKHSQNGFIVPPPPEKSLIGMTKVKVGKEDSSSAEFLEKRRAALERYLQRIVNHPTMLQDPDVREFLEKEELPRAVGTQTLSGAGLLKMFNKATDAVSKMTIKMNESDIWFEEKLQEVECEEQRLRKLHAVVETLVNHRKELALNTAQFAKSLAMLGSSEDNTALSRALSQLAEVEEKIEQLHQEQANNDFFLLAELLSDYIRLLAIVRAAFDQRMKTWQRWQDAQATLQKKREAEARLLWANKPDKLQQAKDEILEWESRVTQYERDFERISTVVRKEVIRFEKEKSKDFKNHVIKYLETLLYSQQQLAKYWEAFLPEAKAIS
inactive: IRAK-1-4 Inhibitor I 0.022 | ibrutinib 0.022 | [1] -0.227 | ralimetinib 0.033 | [2] -0.288 | [3] -0.246 | [4] 0.034 | pinometostat 0.014 | [5] 0.015 | [6] 0.036 | [7] -0.014 | [8] -0.001 | [9] -0.001 | [10] 0.042 | Nexturastat A -0.025 | vemurafenib 0.002 | [11] 0.083 | [12] -0.014 | givinostat 0.054 | barasertib 0.037

SMAD2 (UniProt Q15796)
UniProt Q15796, sequence (Q15796 whole entry, looked up): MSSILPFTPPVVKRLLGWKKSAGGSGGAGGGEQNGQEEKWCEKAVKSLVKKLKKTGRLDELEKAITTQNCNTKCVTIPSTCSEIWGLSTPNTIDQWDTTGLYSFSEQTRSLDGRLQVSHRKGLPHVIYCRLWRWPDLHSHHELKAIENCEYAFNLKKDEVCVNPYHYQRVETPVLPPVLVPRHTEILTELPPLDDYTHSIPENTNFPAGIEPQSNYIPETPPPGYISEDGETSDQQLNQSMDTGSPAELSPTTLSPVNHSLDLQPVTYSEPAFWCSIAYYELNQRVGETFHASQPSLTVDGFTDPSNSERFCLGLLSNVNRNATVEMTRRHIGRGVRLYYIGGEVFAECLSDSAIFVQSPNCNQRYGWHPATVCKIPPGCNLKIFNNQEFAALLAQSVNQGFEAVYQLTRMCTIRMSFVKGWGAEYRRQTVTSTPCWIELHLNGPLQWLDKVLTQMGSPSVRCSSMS
inactive: IRAK-1-4 Inhibitor I -0.145 | ibrutinib 0.05 | [1] -0.091 | ralimetinib -0.069 | [2] -0.088 | [3] -0.015 | [4] 0.124 | pinometostat -0.125 | [5] -0.192 | [6] 0.079 | [7] 0.036 | [8] -0.034 | [9] 0.01 | [10] 0.052 | Nexturastat A -0.382 | vemurafenib -0.016 | [11] 0.04 | [12] -0.027 | givinostat 0.047 | barasertib 0.047

TELO2 (UniProt Q9Y4R8)
inactive: IRAK-1-4 Inhibitor I -0.126 | ibrutinib -0.044 | [1] 0.008 | ralimetinib 0.103 | [2] 0 | [3] -0.375 | [4] 0.049 | pinometostat 0.204 | [5] -0.015 | [6] 0.125 | [7] 0.04 | [8] -0.026 | [9] 0.028 | [10] -0.057 | Nexturastat A 0.143 | vemurafenib 0.12 | [11] 0.089 | [12] 0.014 | givinostat 0.084 | barasertib 0.05

SLIRP (UniProt Q9GZT3)
inactive: IRAK-1-4 Inhibitor I 0.004 | ibrutinib 0.035 | [1] -0.192 | ralimetinib -0.027 | [2] -0.239 | [3] -0.02 | pinometostat -0.016 | [5] 0.088 | [6] -0.342 | [7] 0.175 | [8] 0.008 | [9] -0.035 | [10] 0.039 | Nexturastat A 0.286 | vemurafenib 0.028 | [11] -0.031 | [12] 0.214 | givinostat 0.113 | barasertib 0.019
active: [4] 0.393

SPG11 (UniProt Q96JI7)
UniProt Q96JI7, sequence (Q96JI7 whole entry, looked up): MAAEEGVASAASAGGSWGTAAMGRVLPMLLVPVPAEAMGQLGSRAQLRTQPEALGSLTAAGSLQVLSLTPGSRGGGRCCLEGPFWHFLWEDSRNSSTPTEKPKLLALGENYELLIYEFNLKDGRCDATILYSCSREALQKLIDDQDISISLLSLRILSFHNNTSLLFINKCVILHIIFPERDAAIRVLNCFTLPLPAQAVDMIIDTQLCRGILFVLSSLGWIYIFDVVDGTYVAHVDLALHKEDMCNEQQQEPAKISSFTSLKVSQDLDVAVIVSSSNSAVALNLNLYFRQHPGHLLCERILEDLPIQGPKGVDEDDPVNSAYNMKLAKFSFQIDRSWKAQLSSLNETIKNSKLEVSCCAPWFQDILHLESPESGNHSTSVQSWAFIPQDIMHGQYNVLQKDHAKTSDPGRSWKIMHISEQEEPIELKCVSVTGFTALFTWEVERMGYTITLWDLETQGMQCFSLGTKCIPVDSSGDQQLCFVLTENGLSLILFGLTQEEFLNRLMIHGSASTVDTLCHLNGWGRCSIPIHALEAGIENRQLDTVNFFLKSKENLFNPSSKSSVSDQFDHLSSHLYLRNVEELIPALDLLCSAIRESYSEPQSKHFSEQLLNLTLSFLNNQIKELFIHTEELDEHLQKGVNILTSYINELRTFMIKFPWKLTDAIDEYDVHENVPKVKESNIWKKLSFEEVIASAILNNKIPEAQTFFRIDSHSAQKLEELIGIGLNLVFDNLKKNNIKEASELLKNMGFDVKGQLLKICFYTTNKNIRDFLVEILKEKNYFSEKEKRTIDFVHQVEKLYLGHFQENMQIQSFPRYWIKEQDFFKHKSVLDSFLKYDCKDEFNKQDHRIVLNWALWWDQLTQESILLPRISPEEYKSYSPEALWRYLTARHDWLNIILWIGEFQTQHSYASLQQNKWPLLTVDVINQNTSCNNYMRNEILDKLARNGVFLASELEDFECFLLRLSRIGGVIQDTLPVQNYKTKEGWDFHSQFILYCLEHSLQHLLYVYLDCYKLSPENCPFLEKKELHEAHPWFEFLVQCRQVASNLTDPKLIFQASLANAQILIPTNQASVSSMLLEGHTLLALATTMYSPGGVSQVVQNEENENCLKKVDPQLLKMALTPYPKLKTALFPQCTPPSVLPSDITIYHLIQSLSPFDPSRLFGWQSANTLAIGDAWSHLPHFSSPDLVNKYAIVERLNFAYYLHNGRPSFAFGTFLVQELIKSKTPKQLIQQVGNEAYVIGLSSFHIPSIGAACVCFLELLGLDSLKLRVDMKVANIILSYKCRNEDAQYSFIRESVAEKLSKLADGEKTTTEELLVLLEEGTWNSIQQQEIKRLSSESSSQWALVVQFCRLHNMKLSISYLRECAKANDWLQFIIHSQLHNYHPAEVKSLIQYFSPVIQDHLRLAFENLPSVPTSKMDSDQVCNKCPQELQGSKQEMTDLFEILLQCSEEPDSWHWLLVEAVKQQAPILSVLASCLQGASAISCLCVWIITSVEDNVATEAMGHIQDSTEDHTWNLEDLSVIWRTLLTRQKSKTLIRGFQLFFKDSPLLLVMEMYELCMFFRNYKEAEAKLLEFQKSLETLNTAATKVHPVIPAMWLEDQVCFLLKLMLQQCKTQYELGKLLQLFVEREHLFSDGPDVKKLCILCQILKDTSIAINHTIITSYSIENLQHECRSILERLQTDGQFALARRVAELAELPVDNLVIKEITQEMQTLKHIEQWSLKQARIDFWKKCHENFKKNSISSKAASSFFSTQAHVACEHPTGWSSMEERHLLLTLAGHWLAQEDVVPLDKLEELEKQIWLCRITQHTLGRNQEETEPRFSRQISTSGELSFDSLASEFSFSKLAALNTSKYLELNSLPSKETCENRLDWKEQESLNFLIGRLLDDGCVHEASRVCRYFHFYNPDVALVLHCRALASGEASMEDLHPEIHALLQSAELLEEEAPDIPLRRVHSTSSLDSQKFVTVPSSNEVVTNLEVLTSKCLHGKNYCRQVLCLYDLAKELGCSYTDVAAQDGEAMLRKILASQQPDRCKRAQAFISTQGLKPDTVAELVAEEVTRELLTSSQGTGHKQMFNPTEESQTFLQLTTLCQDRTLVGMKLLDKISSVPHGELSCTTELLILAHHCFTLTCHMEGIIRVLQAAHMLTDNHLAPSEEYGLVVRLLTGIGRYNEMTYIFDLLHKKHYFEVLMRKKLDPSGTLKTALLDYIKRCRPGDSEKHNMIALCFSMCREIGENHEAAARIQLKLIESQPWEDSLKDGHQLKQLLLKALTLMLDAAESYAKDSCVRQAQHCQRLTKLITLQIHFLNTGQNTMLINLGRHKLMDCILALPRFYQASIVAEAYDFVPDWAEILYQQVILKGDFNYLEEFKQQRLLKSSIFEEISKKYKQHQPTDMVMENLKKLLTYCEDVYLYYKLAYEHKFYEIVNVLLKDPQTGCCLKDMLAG
inactive: IRAK-1-4 Inhibitor I -0.027 | ibrutinib 0.128 | [1] -0.065 | ralimetinib -0.151 | [2] 0.103 | [3] 0.051 | [4] 0.405 | pinometostat 0.035 | [5] 0.03 | [6] 0.097 | [7] -0.384 | [8] 0.068 | [9] -0.063 | [10] -0.182 | Nexturastat A 0.359 | vemurafenib -0.415 | [11] -0.008 | [12] -1.21 | givinostat 0.023 | barasertib 0.029

SLC25A42 (UniProt Q86VD7)
UniProt Q86VD7, sequence (Q86VD7 whole entry, looked up): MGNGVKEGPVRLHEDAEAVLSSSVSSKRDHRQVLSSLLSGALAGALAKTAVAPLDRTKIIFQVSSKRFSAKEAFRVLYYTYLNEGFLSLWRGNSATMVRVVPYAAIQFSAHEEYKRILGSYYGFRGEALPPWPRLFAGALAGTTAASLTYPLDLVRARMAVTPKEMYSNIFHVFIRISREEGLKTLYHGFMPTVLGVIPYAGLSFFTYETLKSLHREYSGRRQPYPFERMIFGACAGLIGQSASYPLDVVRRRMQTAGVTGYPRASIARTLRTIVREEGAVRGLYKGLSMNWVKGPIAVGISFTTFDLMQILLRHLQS
inactive: IRAK-1-4 Inhibitor I 0.034 | ibrutinib 0.045 | [1] -0.002 | ralimetinib 0.041 | [2] 0.015 | [3] 0.014 | [4] -0.037 | pinometostat -0.027 | [5] -0.045 | [6] 0.077 | [7] -0.007 | [8] 0.041 | [9] 0.038 | [10] -0.049 | Nexturastat A -0.021 | vemurafenib -0.015 | [11] 0.089 | [12] -0.054 | givinostat -0.006 | barasertib 0.001

SLC7A6 (UniProt Q92536)
UniProt Q92536, sequence (Q92536 whole entry, looked up): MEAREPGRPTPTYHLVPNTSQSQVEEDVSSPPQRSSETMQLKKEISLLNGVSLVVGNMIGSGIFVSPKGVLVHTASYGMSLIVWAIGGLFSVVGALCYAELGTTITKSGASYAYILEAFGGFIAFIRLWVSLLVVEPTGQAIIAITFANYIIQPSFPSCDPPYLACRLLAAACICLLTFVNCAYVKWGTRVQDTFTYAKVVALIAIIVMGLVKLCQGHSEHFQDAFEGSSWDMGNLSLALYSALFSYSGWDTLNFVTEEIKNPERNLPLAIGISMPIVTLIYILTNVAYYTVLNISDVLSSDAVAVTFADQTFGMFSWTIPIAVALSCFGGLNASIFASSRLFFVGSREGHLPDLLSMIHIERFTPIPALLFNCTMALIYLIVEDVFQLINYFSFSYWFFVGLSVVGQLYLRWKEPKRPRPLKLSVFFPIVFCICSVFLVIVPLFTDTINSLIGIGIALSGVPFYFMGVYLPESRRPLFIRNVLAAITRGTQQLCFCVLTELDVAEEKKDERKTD
inactive: IRAK-1-4 Inhibitor I -0.03 | ibrutinib -0.032 | [1] -0.037 | ralimetinib -0.02 | [2] -0.301 | [3] 0.142 | [4] 0.006 | pinometostat -0.068 | [5] 0.025 | [6] -0.02 | [7] 0.021 | [8] 0.027 | [9] 0.023 | [10] 0.017 | Nexturastat A 0.05 | vemurafenib 0.03 | [11] -0.046 | [12] -0.005 | givinostat 0.012 | barasertib 0.036

SLC25A39 (UniProt Q9BZJ4)
UniProt Q9BZJ4, sequence (Q9BZJ4 whole entry, looked up): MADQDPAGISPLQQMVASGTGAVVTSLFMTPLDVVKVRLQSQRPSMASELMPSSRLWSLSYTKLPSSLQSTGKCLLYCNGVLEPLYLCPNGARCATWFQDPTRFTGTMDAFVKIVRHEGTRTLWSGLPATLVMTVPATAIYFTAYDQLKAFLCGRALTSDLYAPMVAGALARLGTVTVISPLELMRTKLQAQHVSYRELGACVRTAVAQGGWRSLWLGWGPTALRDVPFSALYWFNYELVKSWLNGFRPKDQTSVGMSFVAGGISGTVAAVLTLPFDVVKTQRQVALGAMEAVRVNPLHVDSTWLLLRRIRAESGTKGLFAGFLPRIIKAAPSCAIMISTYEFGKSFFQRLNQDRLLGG
inactive: IRAK-1-4 Inhibitor I 0.037 | ibrutinib 0.032 | [1] 0.068 | ralimetinib -0.035 | [2] -0.112 | [4] 0.035 | pinometostat 0.294 | [5] -0.129 | [6] -0.11 | [7] -0.029 | [8] 0.011 | [9] 0.207 | [10] 0.129 | Nexturastat A -0.037 | vemurafenib -0.019 | [11] -0.048 | [12] -0.133 | givinostat -0.092 | barasertib 0.088
active: [3] -0.673

SUPT5H (UniProt O00267)
inactive: IRAK-1-4 Inhibitor I -0.009 | ibrutinib -0.068 | [1] 0.066 | ralimetinib -0.009 | [2] -0.065 | [3] -0.046 | [4] 0.013 | pinometostat -0.017 | [5] -0.035 | [6] -0.08 | [7] 0.004 | [8] -0.054 | [9] 0.006 | [10] 0.013 | Nexturastat A -0.067 | vemurafenib 0.008 | [11] 0.068 | [12] -0.028 | givinostat 0.035 | barasertib 0.04

SPPL2B (UniProt Q8TCT7)
inactive: IRAK-1-4 Inhibitor I -0.004 | ibrutinib 0.013 | [1] -0.039 | ralimetinib 0.041 | [2] 0.179 | [3] -0.086 | [4] 0.101 | pinometostat -0.032 | [5] 0.049 | [6] 0.02 | [7] -0.097 | [8] 0.004 | [9] 0.089 | [10] 0.041 | Nexturastat A 0.029 | vemurafenib -0.05 | [11] -0.018 | [12] 0.021 | givinostat 0.048 | barasertib 0

Source: the supplement of paper PMC10849652
